From PubChem BioAssay
PolyA inh: yeast polyadenylation inhibition. S. cerevisiae SKY197-pL101 polyadenylation reporter, beta-gal luminescence; efflux-impaired pdr1/pdr3 knockout yeast; score 100 = 6 SD above DMSO. activity score, % at 12 µM. 300,000 tested, 0.02% active. AID 1875;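 active = lowest replicate activity score at least 50, where 100 means six control SD above control mean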;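 note: yeast exposed to compound for 9 h at 30 °C; higher score means more reporter readthrough which indicates perturbed polyadenylation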
ALR H2O2 inh: human ALR oxidase inhibition via reduced H2O2; P55789; purified ALR, DTT oxidation, H2O2 HRP-luminol luminescence; inhibition, % (concentration not given with the values); 290,000 tested, 3.8% active; AID 485317;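 active = mean replicate inhibition above about 79%, with every replicate also reaching it, limit read from the data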
IDE cell activ: IDE (human) activation, cell-based; activation, % at 5.96 µM; HEK cells, FAbeta-B cleavage, fluorescence polarization; 0% vehicle, 100% cell-free pure enzyme wells; 340,000 tested, 0.073% active;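 active = activation above the mean of all tested compounds plus 3 SD, set per screening campaign, cut at about 17% in these data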
Target sequence (P14735 whole entry, looked up): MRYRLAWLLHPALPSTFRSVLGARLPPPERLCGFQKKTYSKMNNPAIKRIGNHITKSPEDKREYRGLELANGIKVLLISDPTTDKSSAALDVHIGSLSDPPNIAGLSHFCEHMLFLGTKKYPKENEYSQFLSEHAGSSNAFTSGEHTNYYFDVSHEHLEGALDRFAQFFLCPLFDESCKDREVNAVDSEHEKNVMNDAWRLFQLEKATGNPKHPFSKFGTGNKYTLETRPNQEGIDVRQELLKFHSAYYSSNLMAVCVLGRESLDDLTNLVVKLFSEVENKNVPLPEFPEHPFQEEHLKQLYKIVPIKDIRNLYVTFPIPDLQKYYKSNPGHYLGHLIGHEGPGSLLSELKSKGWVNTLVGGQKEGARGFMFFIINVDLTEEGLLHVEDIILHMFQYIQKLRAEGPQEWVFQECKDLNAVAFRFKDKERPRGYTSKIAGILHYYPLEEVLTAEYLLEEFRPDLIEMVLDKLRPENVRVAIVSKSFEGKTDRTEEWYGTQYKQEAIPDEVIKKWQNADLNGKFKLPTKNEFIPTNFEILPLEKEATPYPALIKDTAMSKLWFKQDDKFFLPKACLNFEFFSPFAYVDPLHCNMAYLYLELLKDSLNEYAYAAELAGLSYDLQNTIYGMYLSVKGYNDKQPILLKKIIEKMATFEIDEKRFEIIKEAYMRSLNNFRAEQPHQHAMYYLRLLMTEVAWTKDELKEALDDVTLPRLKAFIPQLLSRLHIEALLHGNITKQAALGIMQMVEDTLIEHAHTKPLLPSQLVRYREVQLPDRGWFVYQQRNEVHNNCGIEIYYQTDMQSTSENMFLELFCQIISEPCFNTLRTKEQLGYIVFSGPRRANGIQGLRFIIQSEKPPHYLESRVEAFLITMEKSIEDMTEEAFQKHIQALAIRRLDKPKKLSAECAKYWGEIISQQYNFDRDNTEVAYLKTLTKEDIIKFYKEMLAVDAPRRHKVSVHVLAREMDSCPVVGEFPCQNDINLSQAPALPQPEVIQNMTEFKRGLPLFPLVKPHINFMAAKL
PfM18AAP inh: blocks P. falciparum M18 aspartyl aminopeptidase; recombinant PfM18AAP, H-Glu-NHMec fluorogenic cleavage; AID 1822; 290,000 tested, 1.2% active; inhibition, % at 7.35 µM;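 active = inhibition above the campaign mean inhibition over all tested compounds plus 3 SD, cut at about 28% in these data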;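 note: 0% = plate median of test compound wells and 100% = 2 mM ZnCl2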
CaV13 ICDI inh: Disruptors of the CACNA1D IQ motif to Ca2+-dependent inactivation inhibitor domain association, primary screening, Förster resonance energy transfer in intact living …; 340,000 tested, 0.098% active; AID 743397; HEK cells, CFP/YFP FRET ICDI-IQ, plate reader, 10 min; percent FRET-ratio fall versus neutral wells; inhibition, % at 12.3 µM;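 active = mean replicate inhibition of at least 30% and at least 1% of replicates passing that level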;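 note: 0% = median of the neutral control wells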
IDE cell inh: cellular human IDE inhibition. P14735. HEK cells, FAbetaB cleavage, fluorescence polarization. inhibition, % at 5.59 µM. 320,000 tested, 0.41% active. AID 434962;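 active = percent inhibition above the average of all tested compounds plus 3 SD, set per screening campaign, cut at about 16% in these data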;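 note: IDE supplied by intact live HEK cells; FP after avidin binding of uncleaved biotin substrate so inhibition keeps polarization high; 0% = DMSO wells and 100% = 60 µM reference IDE inhibitor Ii1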
Starred values were filed as active, the others as inactive; x = no result given. In the library only some 4.1% were active in any assay of this set; here they are far more common.

SMILES	PolyA inh	ALR H2O2 inh	IDE cell activ	PfM18AAP inh	CaV13 ICDI inh	IDE cell inh
O=C(O)CCc1ccc(-c2cccs2)n1NC(=O)c1cccs1	5	99*	-1	4	-7	4
O=[N+]([O-])c1ccc(N/N=C/c2cccc(O)c2)cc1	-3	67	-4	28*	-31	-2
COC(=O)Cc1ccc(NC(=S)Nc2ccc(N3CCOCC3)cc2)cc1	17	89*	-6	22	-5	-6
O=C(CCCn1c(=S)[nH]c2ccccc2c1=O)N1CCCCC1	12	75	1	12	-5	-2
COc1ccc(NC(=O)CSc2nnc(C)c3ccccc23)cc1	-6	99*	-7	2	-7	-4
COc1ccc(CCN2C(=O)CC(NNC(=O)c3cccc(O)c3)C2=O)cc1 (centres undefined)	-3	95*	3	3	-4	3
Cc1ccc(N2C(=O)CSC2c2ccccn2)cc1Cl (centres undefined)	0	99*	-1	-11	x	-2
CC(CCn1cccn1)NC(=O)c1cc(COc2ccc(F)cc2Cl)on1 (centres undefined)	8	1	6	1	1	1
c1ccc(-c2cn3ccccc3n2)cc1	x	x	3	x	-6	x
CCOC(=O)c1ccc(NC(=O)CSc2nnc(CNC(=O)c3c(F)cccc3Cl)o2)cc1	1	99*	5	-1	x	8
COCCNC(=O)/C(C#N)=C/c1ccc(O)cc1	0	87*	6	-1	-4	-3
CCOc1cc(CNc2ccc(CNc3ncn[nH]3)cc2)ccc1OCc1ccccc1	-5	18	1	40*	-17	-7
CN1CCCc2cc(C=O)ccc21	2	-29	3	5	-3	-5
CN(C)c1ccc(/C=N/NC(=O)C(=O)N2CCCCCC2)cc1	10	99*	-3	10	-7	0
Cc1ccc(-c2cnn3c(N4CCOCC4)cc(C)nc23)cc1	0	93*	1	4	-5	x
Cc1ccccc1OCCCC(=O)Nc1nncs1	31	-2	-8	1	3	-2
CCOc1ccc(NC(=O)C(C)Sc2nccn2C)cc1 (centres undefined)	6	37	3	7	-3	-1
O=C1NC[C@H](CCCCN2C[C@H](Cc3ccc(O)cc3)N(Cc3ccccc3)C(=O)C2=O)N(CCc2ccc(O)cc2)C1=O	x	x	x	x	-7	x
O=C(CCCn1c(=S)[nH]c2ccc(Br)cc2c1=O)N1CCN(c2ccccn2)CC1	12	92*	0	2	-6	-2
O=C(NC(=S)Nc1cccc2ncccc12)c1ccco1	3	-27	0	8	1	1
Cc1cccc(C(=O)NCCN2CCN(c3ccccc3)CC2)c1	18	x	0	6	x	0
Nc1nc2ccc(-c3nc4ccccc4o3)cc2s1	-5	97*	10	7	-5	-2
Cn1c(=O)c2cc(NC(=O)OCCF)ccc2n1Cc1cccc(C(F)(F)F)c1	x	x	x	x	-5	x
O=C(Nc1ccc(F)cc1)c1ccc(-n2cncn2)c([N+](=O)[O-])c1	1	-15	4	-4	-4	0
C/C(=N\NC(=O)COc1ccc(C)cc1Br)c1cc([N+](=O)[O-])cs1	-15	-1	1	1	-7	6
SMILES	PolyA inh	ALR H2O2 inh	IDE cell activ	PfM18AAP inh	CaV13 ICDI inh	IDE cell inh
O=c1/c(=C/c2ccc(O)cc2)sc2n1CCCN=2	x	98*	12	19	x	-11
O=C(NN1C(=O)/C(=C\c2ccc(O)c([N+](=O)[O-])c2)SC1=S)c1ccccc1Cl	0	13	1	1	-2	-2
CC(c1ccc(Cl)cc1)N(CCN(C)C)c1ccccn1 (centres undefined)	x	x	x	x	-4	x
C=CCn1c(C)cc(C)c(C#N)c1=O	-3	-5	3	-11	-8	1
Cc1ccc(CC(NC(=O)C2CCCCC2)C(=O)O)cc1 (centres undefined)	x	x	6	x	-6	x
COc1cccc(/C=C2/SC(=O)N(C)C2=O)c1OCc1ccc(C(=O)O)cc1	-6	1	5	29*	-5	0
CCc1cc(/C(Cc2cscn2)=N\O)c(O)cc1O	2	63	7	4	-1	2
COc1ccccc1CN1C(=O)c2ccccc2C1C(=O)NC1CCC(C)CC1 (centres undefined)	-1	82*	-1	-14	-3	1
CCOC(=S)SCc1cn2ccccc2n1	5	98*	2	13	-1	-1
CC(=O)Nc1cccc(-c2ccnc3c2CC(C(=O)NCCc2ccccc2)O3)c1 (centres undefined)	x	x	x	x	26	x
Cc1ccc2nc(N(CCN(C)C)C(=O)c3cc(Cl)sc3Cl)sc2c1	4	96*	-2	-5	-3	5
O=C(CCCSc1nc2ccccc2[nH]1)N1CCN(c2ccccc2)CC1	-5	22	-14	-2	-4	8
O=C(NCc1ccccc1Cl)c1cc2ccccc2oc1=O	-11	-1	1	11	-2	-1
COc1ccc(C(=O)C(=O)N2CCN(C(=O)OCc3ccccc3)CC2)cc1	x	x	x	x	-17	x
O=C(Nc1ccc(-c2ccco2)cc1)C1CCCN(Cc2ccco2)C1 (centres undefined)	x	x	x	x	37*	x
Cc1ccc(S(=O)(=O)N2CCCOC2CNC(=O)C(=O)NC2CCCCC2)cc1 (centres undefined)	-7	-2	4	-7	-13	-2
O=C(CSc1nc2ccccc2[nH]1)Nc1ccc(N2CCOCC2)cc1	1	99*	-1	6	x	-2
O=C(CCNS(=O)(=O)c1ccccc1)OCC(=O)c1ccc(Cl)cc1	-6	-2	0	x	-4	-4
C=CCn1c(SCC(=O)Nc2cccc3ccccc23)nc(O)c(CC)c1=O	4	98*	1	13	-5	-7
Cc1oc(-c2ccccc2F)nc1CS(=O)CC(=O)NCc1ccc(F)cc1 (centres undefined)	16	99*	-4	-5	-3	1
CCc1ccc(NC(=O)c2ccc3c(c2)CCN3S(C)(=O)=O)cc1	x	x	x	x	-6	x
CC1Cc2ccccc2N1Cc1cccc(S(=O)(=O)N(C)C)c1 (centres undefined)	-19	99*	-1	14	-18	4
Cc1ccc(NC(=O)Nc2cccc(Cl)c2)c(C(=O)O)c1	7	51	-3	-4	-4	1
